PubChem BioAssay
Active and inactive are the calls of the source.

experiment: PSAC antagonists in infected red cells, primary screen, cell-based, P. falciparum Indochina, OD700, 1 h (AID 1154); conditions: P. falciparum Indochina infected RBC osmotic lysis, higher = more signal, called active from +8 up or from −8 down

z-score, inactive:
COC(=O)C(CC#Cc1ccc2c(c1)[C@]1(C(=O)N2)[C@H](c2ccc(O)cc2)N2[C@H](c3ccccc3)[C@H](c3ccccc3)OC(=O)[C@H]2[C@@H]1C(=O)N1CCCCCCC1)C(=O)OC 0.53
CC(C)=CCCC(C)=CC(O)C1C=CC2C(=O)N(c3ccccc3)C(=O)C2N1Nc1ccccc1F (stereo not given) 1.7
CN(C)CCCCNC(=O)[C@H]1C[C@H]2C(=O)N[C@@H](CCCC[N+](C)(C)C)C(=O)N2[C@H]1c1ccc(O)cc1 1.32
CN(C)CCCNC(=O)[C@@H]1c2ccccc2C(=O)N(C2CCCCC2)[C@H]1c1ccc(CO)cc1 1.1
CC(C)CNC(=O)[C@@H]1c2ccccc2C(=O)N(C2CCCCC2)[C@H]1c1ccc(CO)cc1 1.36
O=C1C2C=CC(C(O)c3ccco3)N(Nc3ccccc3)C2C(=O)N1c1ccccc1 (stereo not given) 0.89
COc1ccc([Si](C)(C)[C@@H]2[C@@H](CCn3cc([C@H](O)c4ccccc4)nn3)O[C@]3(C(=O)N(c4ccccc4)c4ccccc43)[C@H]2C)cc1 3.15
CCCNC(=O)[C@@]1(Sc2ccc(C)cc2)CC(=O)N(C2CCCCC2)[C@@H]1c1ccc(CO)cc1I 4.93
COC(=O)C(CC#Cc1ccc2c(c1)[C@]1(C(=O)N2)[C@H](C(=O)Nc2nc3ccccc3s2)[C@H]2C(=O)O[C@H](c3ccccc3)[C@H](c3ccccc3)N2[C@@H]1c1ccc(OCCO)cc1)C(=O)OC 5.91
COc1ccc([Si](C)(C)[C@H]2[C@H](CCO)O[C@@]3(C(=O)N(Cc4ccc(N5C(=O)c6ccccc6Oc6ccccc65)cc4)c4ccccc43)[C@@H]2C)cc1 4.29
CCCCC=C[C@@H](NC(=O)c1ccccc1)c1ccccc1 0.318
COCCOC(=O)N1C(=O)[C@@]2(c3cc(C#CC4=CCCCC4)ccc31)[C@H](C(=O)N1CCCCCCC1)[C@H]1C(=O)O[C@H](c3ccccc3)[C@H](c3ccccc3)N1[C@@H]2c1ccc(OCCO)cc1 4.58
COCCOC(=O)N1C(=O)[C@@]2(c3cc(C#CCNC(N)=O)ccc31)[C@H](c1ccc(O)cc1)N1[C@H](c3ccccc3)[C@H](c3ccccc3)OC(=O)[C@H]1[C@@H]2C(=O)N1CCN(c2ncccn2)CC1 2.78
COCCOC(=O)N1C(=O)[C@@]2(c3cc(C#CCCO)ccc31)[C@H](c1ccccc1OCCO)N1[C@H](c3ccccc3)[C@H](c3ccccc3)OC(=O)[C@H]1[C@@H]2C(=O)N1CCCCCCC1 2.44
CC(=O)N1CC(C(O)C2C=CC3C(=O)NC(=O)C3N2Nc2ccc(Cl)cc2Cl)c2ccccc21 (stereo not given) 3.47
COc1cc2c(cc1OC)CN(C(=O)[C@@H]1[C@H]3C(=O)O[C@H](c4ccccc4)[C@H](c4ccccc4)N3[C@H](c3ccc(O)cc3)[C@@]13C(=O)Nc1ccc(C#CCCO)cc13)CC2 0.125
NCCCCCNC(=O)[C@H]1C[C@H]2C(=O)N[C@@H](Cc3ccccc3)C(=O)N2[C@H]1c1ccc(O)cc1 3.38
CC(C)OC(=O)CC(=O)CC(O)c1ccc([N+](=O)[O-])cc1 (stereo not given) 1.92
CCCNC(=O)[C@@]1(C)c2ccccc2C(=O)N(Cc2ccccc2)[C@H]1c1ccc(CO)cc1 3.35
COC(=O)[C@@]1(Cc2ccc(OC)cc2)[C@H]2c3cc(C(=O)N4CCCC4)n(Cc4cc(C)n(C)n4)c3C[C@H]2CN1C(=O)c1ccccc1 1.46
C=CCC(OC(C)=O)[C@@H]1[C@@H](N(Cc2ccc(-c3cccc(C(F)(F)F)c3)o2)C(=O)c2ccc(C)cc2)c2cc(OCCCO)ccc2N1C(=O)Cc1ccc(OC)cc1 (stereo not given in full) 2.58
CC(=O)n1cc(C(O)C2C=CC3C(=O)N(c4ccccc4)C(=O)C3N2Nc2ccc(C(C)C)cc2)c2ccccc21 (stereo not given) 2.38
C=CCC(OC(C)=O)[C@@H]1[C@@H](N(Cc2ccc(-c3ccccc3)cc2)C(=O)c2ccc(C)cc2)c2cc(OCCCO)ccc2N1C(=O)Cc1ccc2ccccc2c1 (stereo not given in full) -0.0828
COc1cc(C(O)C2C=CC3C(=O)N(Cc4ccccc4)C(=O)C3N2n2cnnc2)cc(OC)c1OC (stereo not given) 1.15

z-score, active:
CC(=O)NCCCC[C@@H]1NC(=O)[C@@H]2C[C@H](C(=O)NCCCCCCN)[C@H](c3cccc(OCCO)c3)N2C1=O 9.65
